Assay results: PubChem BioAssay (NCI)
The panel holds about 79,000 compounds, 15% with a hit somewhere; the sample as a whole holds those more often. No stated cut-off is given here; in the data, active means growth inhibition above about 70%; inactive means the rest.

Assays:
[1] = NCI Yeast Anticancer Drug Screen. Data for the rad50 strain (AID 155);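 further: 0% = growth of vehicle-only cultures of the same strain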; details: S. cerevisiae rad50 strain growth inhibition; at 50.0 µM; hits give high values
Outline: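 Inhibition values express reduced yeast growth in compound-treated cultures relative to vehicle-treated controls.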

[2] = NCI Yeast Anticancer Drug Screen. Data for the mec2-1 strain (AID 157); details: S. cerevisiae mec2-1 strain, at 50.0 µM, hits give high values
Outline: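 Readout is yeast growth inhibition, normalised to vehicle-treated controls, in the mec2-1 strain exposed to compound.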

[3] = NCI Yeast Anticancer Drug Screen. Data for the sgs1 mgt1 strain (AID 161);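 further: 0% = growth of cultures given vehicle only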; details: S. cerevisiae sgs1 mgt1 strain, at 50.0 µM, hits give high values
Outline: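 Yeast cells carrying a defined DNA-repair defect were exposed to test compounds. Growth inhibition was measured relative to vehicle-treated controls.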

[4] = NCI Yeast Anticancer Drug Screen. Data for the cln2 rad14 strain (AID 165);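 further: 0% = growth equal to vehicle treated cultures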; details: S. cerevisiae cln2 rad14 strain, at 50.0 µM, hits give high values
Outline: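 Relative to vehicle controls, growth inhibition of compound-treated cln2 rad14 yeast was recorded.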

[5] = NCI Yeast Anticancer Drug Screen. Data for the bub3 strain (AID 167); details: S. cerevisiae bub3 mutant strain, at 50.0 µM, hits give high values
Outline: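 Steps: expose the mutant yeast strain to compound; grow alongside vehicle-treated cultures; measure growth; express inhibition against the vehicle cultures.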

[6] = NCI Yeast Anticancer Drug Screen. Data for the mlh1 rad18 strain (AID 175); details: S. cerevisiae mlh1 rad18 strain growth inhibition; at 50.0 µM; hits give high values
Outline: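 Test agents were incubated with a yeast strain of defined genotype (DNA damage repair defect). Inhibition of growth was derived by comparison with vehicle-exposed cultures.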

Measured: growth inhibition

Nc1ccc2ccccc2c1[N+](=O)[O-]
inactive: [1] 25.9% | [2] 10.1% | [3] 37.6% | [4] 17.5% | [5] 14.9% | [6] 39.3%

CCC(CC)COC(=O)CC(CC(=O)OCC(CC)CC)C(=O)OCC(CC)CC
inactive: [1] -12.3% | [2] -4.85% | [3] 9.35% | [4] -20.1% | [5] 1.1% | [6] 24.6%

CC(C)C(NC(=O)c1ccccc1C(=O)O)c1ccccc1 (stereo not drawn)
inactive: [1] 6.3% | [2] -7.35% | [3] 7.1% | [4] 4.45% | [5] 29.6% | [6] -3.7%

CN(C(=O)/C=C/c1ccccc1)c1ccccc1
inactive: [1] 45.6% | [2] 13.4% | [3] 49.5% | [4] 27.1% | [5] 43.3% | [6] 32.4%

COC(=O)C1c2ccccc2CC(=O)N1NC(=O)c1ccccc1 (stereo not drawn)
inactive: [1] -7.7% | [2] -2.95% | [3] -17.1% | [4] 4.5% | [5] 3.65% | [6] 16.6%

O=[N+]([O-])c1ccc(-c2cc3ccccc3nc2Cl)cc1
inactive: [1] 15.4% | [2] 12.1% | [3] 8.4% | [4] 5.55% | [5] 28.4% | [6] 17%

CCOc1ccc(N=Nc2c(O)n(-c3ccc(Br)cc3)c(=S)n(-c3ccc(OC)cc3)c2=O)cc1
inactive: [1] 28.8% | [2] -8.7% | [3] -9.1% | [4] -24.4% | [5] 1.35% | [6] 2.3%

O=CC(O)C(O)C(O)C(O)COC(=S)OCC(O)C(O)C(O)C(O)C=O (stereo not drawn) (tested in a mixture with another compound)
inactive: [1] -4.35% | [2] -10.1% | [3] -2.85% | [4] -3.1% | [5] 6.05% | [6] -4.25%

CCCCCCCS(=O)(=O)CCCCC(=O)O
inactive: [1] -17.4% | [2] -5.85% | [3] -7% | [4] -3.35% | [5] 6.7% | [6] -9.5%

O=C1Cc2ccccc2C(=O)N1
inactive: [1] 23% | [2] 22.3% | [3] 27.3% | [4] 7.4% | [5] 4.8% | [6] 16.4%

C=CCOC(=O)CC
inactive: [1] 5.95% | [2] -13.2% | [3] -13% | [4] -6.05% | [5] -15.4% | [6] -10%

COC(=O)C(S)(NC(C)=O)C(C)C (stereo not drawn)
inactive: [1] 0.2% | [2] -10.5% | [3] -1.25% | [4] -30.4% | [5] -18.8% | [6] 16.1%

Cn1c(=O)c2[nH]c(N(CCO)N=O)nc2n(C)c1=O
inactive: [1] -9.25% | [2] -8.2% | [3] -4.25% | [4] -7.35% | [5] 13.3% | [6] -26.4%

CC1CCCN(C(=O)Nc2ccccc2)C1 (stereo not drawn)
inactive: [1] 14.4% | [2] -0.8% | [3] -10.2% | [4] 10.4% | [5] 4.65% | [6] 1.15%

O=C(O)C1CC2CC2C1 (stereo not drawn)
inactive: [1] 2.6% | [2] 12% | [3] -2.8% | [4] 9.9% | [5] 16.1% | [6] 9.1%

Cc1cc(N=Nc2ccc(N(C)C)cc2)ccn1
inactive: [1] 21.6% | [2] 7.2% | [3] 6.1% | [4] -52.8% | [5] 13.7% | [6] 0.9%

O=C(OC(=O)c1ccc(Cl)cc1)c1ccc(Cl)cc1
inactive: [1] -4.65% | [2] 25.9% | [3] 5.45% | [4] -8.15% | [5] -9.2% | [6] -7.35%

COc1cc(CCNC(=O)CC(C)C)ccc1OCc1ccccc1
inactive: [1] -14.9% | [2] -27% | [3] 1.35% | [4] -30.5% | [5] -11.9% | [6] -15.9%

COC1(C)CNc2ccccc2C(=O)N1 (stereo not drawn)
inactive: [1] 6.65% | [2] -7.4% | [3] 22.9% | [4] 19.1% | [5] 23.1% | [6] 6.55%

Nc1nc(N)nc(COc2ccccc2Cl)n1
inactive: [1] 6.5% | [2] 8.5% | [3] 8.35% | [4] 9.4% | [5] 15.2% | [6] 13.2%

CC(=O)OCCCC(C)Nc1ccnc2cc(Cl)ccc12 (stereo not drawn)
inactive: [1] -8.15% | [2] -8.95% | [3] -2.35% | [4] 19.9% | [5] -7.9% | [6] 11.3%

COc1cc(/C(=C\c2ccccc2N)C(=O)O)cc(Br)c1OC
inactive: [1] 9.35% | [2] -8.2% | [3] -11.2% | [4] 4.65% | [5] 0% | [6] 1.65%

CC(C)N(C(=O)C12CC3CC(CC(C3)C1)C2)C(C)C
inactive: [1] 24.9% | [2] 0.45% | [3] 8.05% | [4] 13.2% | [5] 20.9% | [6] 6.15%

CCN(CC)P(=O)(c1ccc2c(c1)OCCOCCOCCOCCO2)N(CC)CC
inactive: [1] 28.9% | [2] 22.9% | [3] 21.7% | [4] 23.3% | [5] 33.6% | [6] 37%

CC(=O)NS(=O)(=O)c1ccc(N=C=S)cc1
inactive: [1] -7.25% | [2] 1.85% | [3] -12.8% | [4] -19.4% | [5] -2.9% | [6] -1.05%

CCC#CCN(CCC)CCC
inactive: [1] -8.55% | [2] 7.1% | [3] -10.7% | [4] -41.1% | [5] -17.9% | [6] -18.9%

O=S(=O)(O)C(O)c1ccncc1 (stereo not drawn)
inactive: [1] -38.2% | [2] -41% | [3] -6.15% | [4] -1.8% | [5] -4.25% | [6] -22.7%

O=C(O)CNC(=S)SCc1ccccc1
inactive: [1] 10% | [2] -11.9% | [3] -11.1% | [4] -35.8% | [5] 11.2% | [6] 10.8%

C=C(Br)CNC(=O)c1ccccc1
inactive: [1] 7.5% | [2] -3.45% | [3] -1.35% | [4] -39.4% | [5] 21.4% | [6] 5.2%

Cc1cc2c3ccccc3n(C)c2c2c1C(=O)C=CC2=O
inactive: [1] 6.5% | [2] 20.4% | [3] 20.9% | [4] 3.1% | [5] -7.35% | [6] 55.8%

Cc1ccc(C(=O)c2ccc(C)cc2)cc1
inactive: [1] -2.55% | [2] -4.45% | [3] 13% | [4] -3.7% | [5] 6.3% | [6] 15.1%

O=C1c2cccc([N+](=O)[O-])c2C(=O)N1c1ncn[nH]1
inactive: [1] -5.9% | [2] -2.15% | [3] -21.9% | [4] -6.8% | [5] -43.4% | [6] 0.15%

CC(=O)OCC1OC(n2nnc(CCl)c2CCl)C(OC(C)=O)C(OC(C)=O)C1OC(C)=O (stereo not drawn)
inactive: [1] 38.5% | [2] 8.7% | [3] 0.5% | [4] -3.15% | [5] -0.25% | [6] 8.45%

O=c1nc(Sc2ccccc2)ccn1C1OC(CO)C(O)C1O (stereo not drawn)
inactive: [1] -11.5% | [2] -8.95% | [3] -1.45% | [4] 9.35% | [5] 6.55% | [6] 5.95%

CC(=O)Oc1cc(C(C)C)c(OCCN(C)C)cc1C
inactive: [1] -0.15% | [2] 10.3% | [3] 0.45% | [4] -3.6% | [5] -0.5% | [6] -4.1%

CC(=O)OCC1OC(n2cc([N+](=O)[O-])c(=O)[nH]c2=O)C(OC(C)=O)C(OC(C)=O)C1OC(C)=O (stereo not drawn)
inactive: [1] -12.8% | [2] 9.9% | [3] -8.65% | [4] -20% | [5] 12.8% | [6] -35.1%

COC(=O)c1ccc(N=Nc2ncc(CC(NC(C)=O)C(=O)OC)[nH]2)cc1 (stereo not drawn)
inactive: [1] -16.9% | [2] -46.9% | [3] 20.9% | [4] -34.5% | [5] 4.2% | [6] -13.4%

CCc1ccccc1-n1[nH]c(C)c(C=N)c1=O
inactive: [1] -8.2% | [2] -18.1% | [3] -18.2% | [4] -14.1% | [5] -16.7% | [6] -8.15%
